Several values for one entry are separate records, joined by “and”; a condition that tells them apart may be missing. Equal entries are not always repeated. Out of some 5,500 compounds screened, about 2,000 (36%) were called active. Not shown: some 18% with an inconclusive outcome. No stated cut-off is given here; in the data, active means normalized growth mostly below about 0.91 (no sharp cut-off); inconclusive means no clear call, values can overlap the other calls; inactive means mostly above about 0.92. This is one part of the list.
Assay: chemical genetic growth profiling, strain panel (AID 1159580);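 further: tested at 20 µM; growth read once vehicle control cultures reached saturation at 30 °C; 1 = growth at the plate median or of vehicle wells; lower values mean less growth of the strain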
Conditions: S. cerevisiae deletion strains, growth OD

Measured: normalized growth

CCC(C)C(=O)OC1[C@@H]2CC3=C4CC(=O)O[C@@H](c5ccoc5)[C@]4(C)CCC3[C@@](C)(C2=O)[C@@H](CC(=O)OC)C1(C)C (stereo not given in full)
inactive: locus YAL021C, strain ccr4, hits give low values 1.02 | locus YAL026C, strain drs2, hits give low values 1.01 | locus YAL030W, strain snc1, hits give low values 1.01 | locus YBL061C, strain skt5, hits give low values 1.01 | locus YBR009C, strain hhf1, hits give low values 1.01 | locus YBR021W, strain FUR4, hits give low values 1 | locus YBR023C, strain chs3, hits give low values 1 | locus YBR171W, strain sec66, hits give low values 1.01 | locus YBR229C, strain ROT2, hits give low values 0.999 | locus YBR231C, strain swc5, hits give low values 1.01 | locus YBR279W, strain paf1, hits give low values 1.01 | locus YCL011C, strain gbp2, hits give low values 1.01 | locus YCL016C, strain dcc1, hits give low values 1.01 | locus YCL029C, strain bik1, hits give low values 1 | locus YCL061C, strain MRC1, hits give low values 1 | locus YCL069W, strain vba3, hits give low values 1.02 | locus YCR088W, strain abp1, hits give low values 1 | locus YDL005C, strain med2, hits give low values 1 | locus YDL035C, strain GPR1, hits give low values 0.987 | locus YDL040C, strain nat1, hits give low values 0.991 | locus YDL074C, strain BRE1, hits give low values 1.01 | locus YDL101C, strain DUN1, hits give low values 1.02 | locus YDL185W, strain tfp1, hits give low values 1.01 | locus YDL192W, strain arf1, hits give low values 0.994 | locus YDR001C, strain nth1, hits give low values 1 | locus YDR069C, strain doa4, hits give low values 0.992 | locus YDR101C, strain arx1, hits give low values 0.991 | locus YDR137W, strain rgp1, hits give low values 0.961 | locus YDR159W, strain sac3, hits give low values 0.998 | locus YDR162C, strain NBP2, hits give low values 0.995 | locus YDR195W, strain ref2 0.987 | locus YDR297W, strain sur2, hits give low values 1.01 | locus YDR318W, strain mcm21, hits give low values 1 | locus YDR334W, strain swr1, hits give low values 1 | locus YDR335W, strain msn5, hits give low values 1.01 | locus YDR388W, hits give low values 1.01 | locus YDR392W, strain spt3, hits give low values 0.979 | locus YDR502C, strain sam2, hits give low values 1.02 | locus YEL003W, strain gim4, hits give low values 1.01 | locus YEL037C, strain rad23, hits give low values 1.01 | locus YEL061C, strain CIN8 (second series), hits give low values 1.01 | locus YER015W, strain faa2, hits give low values 0.999 | locus YER016W, strain bim1, hits give low values 0.999 | locus YER110C, hits give low values 1.02 | locus YER111C, strain swi4, hits give low values 0.99 | locus YER155C, strain BEM2 (second series), hits give low values 1.01 | locus YER155C, strain BEM2, hits give low values 1.01 | locus YER167W, strain BCK2, hits give low values 1 | locus YFR010W, strain ubp6, hits give low values 1.02 | locus YGL078C, strain dbp3, hits give low values 1.02 | locus YGL086W, strain mad1, hits give low values 1 | locus YGL167C, strain pmr1, hits give low values 1.01 | locus YGL173C, strain kem1, hits give low values 1 | locus YGL227W, strain vid30, hits give low values 0.999 | locus YGL240W, strain doc1, hits give low values 0.989 | locus YGL248W, strain PDE1, hits give low values 1.01 | locus YGL253W, strain hxk2, hits give low values 1.03 | locus YGR078C, strain PAC10, hits give low values 1.02 | locus YGR135W, strain pre9, hits give low values 1.04 | locus YGR229C, strain SMI1, hits give low values 0.982 | locus YGR252W, strain gcn5, hits give low values 1.02 | locus YHR013C, strain ard1, hits give low values 1.01 | locus YHR027C, strain rpn1, hits give low values 0.994 | locus YHR030C, strain SLT2, hits give low values 0.959 | locus YHR079C, strain IRE1 (second series), hits give low values 1.01 | locus YHR079C, strain IRE1, hits give low values 0.95 | locus YHR094C, strain hxt1, hits give low values 1 | locus YHR129C, strain ARP1, hits give low values 1.01 | locus YHR142W, strain chs7, hits give low values 1.04 | locus YHR200W, strain rpn10, hits give low values 1 | locus YIL066C, strain RNR3, hits give low values 0.998 | locus YIL073C, strain SPO22, hits give low values 1.06 | locus YIL125W, strain kgd1, hits give low values 0.998 | locus YIR030C, strain dcg1, hits give low values 1 | locus YJL092W, strain hpr5, hits give low values 1 | locus YJL095W, strain BCK1 (second series), hits give low values 1 | locus YJL095W, strain BCK1, hits give low values 1.04 and 0.958 | locus YJL115W, strain asf1, hits give low values 1 | locus YJL129C, strain trk1, hits give low values 1.01 | locus YJL134W, strain LCB3, hits give low values 1 | locus YJL154C, strain vps35, hits give low values 1 | locus YJL164C, strain tpk1, hits give low values 1.02 | locus YJL166W, strain qcr8, hits give low values 1.01 | locus YJL168C, strain set2, hits give low values 1.01 | locus YJL187C, strain SWE1 (second series), hits give low values 1.03

Source: PubChem BioAssay AID1159580 (chemical genetic matrix, 2015)
